Data: PubChem BioAssay (NCATS)
Inconclusive results are not listed. A call without a number means that no potency is given here. A number with no mark means an inactive call. Active and inactive are the calls of the source. The call rests on the fitted dose curve; in most records, active means well fitted inhibition curve with a large enough effect; inconclusive means small, poorly fitted or top-dose-only effect; inactive means no such curve, though single readings can be large or run the other way.

Experiments:
[1] = test system: Zika virus NS2B-NS3 protease (unlinked complex); test: Primary screen GU Rhodamine qHTS for Zika virus inhibitors: Unlinked NS2B-NS3 protease assay (AID 1347159); further: nearly all actives have a fitted effect of over 60% in size; further: potency means the concentration at half of the fitted maximal effect
In short: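 Percent inhibition came from the 15-min rise in Rhodamine110 fluorescence (1.5 microM substrate, ~15% conversion), normalized to no-inhibitor and no-enzyme wells and Hill-fitted. Unlinked protease, 25 nM, pH 8.0 Tris buffer; compounds up to 114 microM, 15-min preincubation.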

[2] = test system: Zika virus NS2B-NS3 protease (linked construct); test: Primary screen NINDS Rhodamine qHTS for Zika virus inhibitors (AID 1347160); further: nearly all actives have a fitted effect of over 55% in size
In short: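 Rhodamine110-peptide cleavage (1.5 µM substrate) by 25 nM linked NS2B-NS3 enzyme at pH 8.0 (Tris, Tween 20), after 15 min RT preincubation with compounds; 15-min fluorescence change normalized to controls and Hill-fitted.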

SMILES | Potency [1] | Potency [2] | activity change, negative = inhibition [1] | activity change, negative = inhibition [2]
C[C@H](Nc1ncnc2nc[nH]c12)c1cc2ccc(F)cc2nc1-c1ccccn1 | inactive | inactive |  | 
CC(C)=CCC[C@](C)(O)[C@H]1CC[C@]2(C)[C@@H]1[C@H](O)CC1[C@@]3(C)CC[C@H](O)C(C)(C)C3[C@@H](O[C@@H]3O[C@H](CO)[C@@H](O)[C@H](O)[C@H]3O[C@@H]3OC[C@@H](O)[C@H](O)[C@H]3O)C[C@]12C (some centres undefined) | inactive | inactive |  | 
C=C(C)[C@@H]1CC[C@]2(C)CC[C@]3(C)[C@H](CC[C@@H]4[C@@]5(C)CC[C@@H](O)C(C)(C)[C@@H]5CC[C@]43C)[C@@H]12 | inactive | inactive |  | 
CC(C)=CCC[C@](C)(O)[C@H]1CC[C@]2(C)[C@@H]1[C@H](O)CC1[C@@]3(C)CC[C@H](O)C(C)(C)[C@@H]3[C@@H](O[C@@H]3O[C@H](CO)[C@@H](O)[C@H](O)[C@H]3O[C@@H]3O[C@H](CO)[C@@H](O)[C@H](O)[C@H]3O)C[C@]12C (some centres undefined) | inactive | inactive |  | 
CC(=O)N1CCN(Cc2ccc([C@H](C)Nc3nccc(N4C(=O)OC[C@@H]4C(C)C)n3)cc2)CC1 | inactive | inactive |  | 
CC(C)CN(C[C@@H](O)[C@H](Cc1ccccc1)NC(=O)O[C@@H]1CO[C@H]2OCC[C@H]21)S(=O)(=O)c1ccc(N)cc1 | inactive | inactive |  | 
CC(=O)NC1C(OC(C)(C)C2CCC3(C)C=C(C4CCC5C4(C)CC(O)C4OC(C(C)(C)O)CCC45C)CCC3O2)OC(CO)C(O)C1O (centres undefined) | inactive | inactive |  | 
C[C@@H]1CN(Cc2ncccn2)C[C@H]1c1nc2c(cnn2C2CCOCC2)c(=O)[nH]1 | inactive | inactive |  | 
Cc1ccc(NC(=O)C(=O)NC2CC(C)(C)NC(C)(C)C2)cc1 | inactive | inactive |  | 
C=CC1C(OC2OC(CO)C(O)C(O)C2O)OC=C(C(=O)OC)C1CC1CC(=O)CC(CCc2ccc(O)cc2)O1 (centres undefined) | inactive | inactive |  | 
C=C(CO)C12OC1C1(C)C(=CC2=O)C(O)C(O)CC1C (centres undefined) | inactive | inactive |  | 
COC1/C=C/C(C)(O)C(SCC(N)C(=O)O)CC(=O)OC(C)C(C)CC/C=C/1C (centres undefined) | inactive | inactive |  | 
C=C(C)C1CCC2(C(=O)O)CCC3(C(=O)O)C(CCC4C5(C)CCC(O)C(C)(C(=O)O)C5CCC43C)C12 (centres undefined) | inactive | inactive |  | 
Nc1nc2c(ncn2[C@@H]2O[C@H](CO)[C@@H](O)[C@H]2O)c(=O)[nH]1 | inactive | inactive |  | 
COc1c/c(=C2\C=c3ccccc3=N2)[nH]/c1=C\c1[nH]c(C)cc1C | inactive | inactive |  | 
COC(=O)N[C@@H](C)CNc1nccc(-c2cn(C(C)C)nc2-c2cc(Cl)cc(NS(C)(=O)=O)c2F)n1 | inactive | inactive |  | 
CC1=CC(=O)CC(C)(C)[C@@]1(O)CC[C@@H](C)O[C@@H]1O[C@H](CO)[C@@H](O)[C@H](O)[C@H]1O | inactive | inactive |  | 
CC1(C)CC[C@]2(C(=O)O[C@@H]3O[C@H](CO)[C@@H](O)[C@H](O)[C@H]3O)CC[C@]3(C)C(=CCC4[C@@]5(C)C[C@@H](O)[C@H](O)[C@](C)(C(=O)O)C5CC[C@]43C)C2C1O (some centres undefined) | inactive | inactive |  | 
CC1=C(C(=O)O)/C(=C\CO[C@@H]2O[C@H](CO)[C@@H](O)[C@H](O)[C@H]2O)C(OC(=O)/C=C/c2ccc(O)cc2)C1 (some centres undefined) | inactive | inactive |  | 

SMILES | Potency [1] | Potency [2] | activity change, negative = inhibition [1] | activity change, negative = inhibition [2]
CC(C)CNCc1ccc(-c2ccccc2S(=O)(=O)N2CCCC2)cc1 | inactive | inactive |  | 
Cc1cc(C)c2c(N)c(C(=O)NCc3ccc(Cl)cc3)sc2n1 | inactive | inactive |  | 
CC(=O)O[C@@H]1[C@H](O[C@@H]2O[C@@H](CO)[C@H](O)[C@H]2O)[C@@H](O[C@@H]2O[C@@H](C)[C@H](O[C@@H]3OC[C@@H](O)[C@H](O)[C@H]3O)[C@@H](O)[C@H]2O)[C@H](OC(=O)[C@]23CCC(C)(C)C[C@H]2C2=CCC4[C@@]5(C)CC[C@H](O[C@@H]6O[C@H](C(=O)O)[C@@H](O)[C@H](O)[C@H]6O[C@@H]6O[C@H](CO)[C@H](O)[C@H](O)[C@H]6O)[C@@](C)(C=O)C5CC[C@@]4(C)[C@]2(C)CC3)O[C@@H]1C (some centres undefined) |  |  | 10.7% [at 19.1 µM] | -19.7% [at 10.7 µM]
CCC(O)(C(=O)OCc1ccccc1NC(=O)CCC(=O)O)C(C)O (centres undefined) | inactive | inactive |  | 
COc1cc(O)cc(C)c1C(=O)OC1C(CO)OC(OC2C(O)C(O)C(O)C(O)C2O)C(O)C1O (centres undefined) | inactive | inactive |  | 
COc1cc2ncnc(N3CCC(Oc4cnc5ccccc5n4)C3)c2cc1OC (centres undefined) | inactive | inactive |  | 
Nc1nc(-n2cc(C(=O)O)c(=O)c3cc(F)c(N4CC(O)C4)c(Cl)c32)c(F)cc1F | inactive | inactive |  | 
CC(C)[C@@H]1C(=O)N(S(C)(=O)=O)[C@@H]2CCN(C(=O)/C=C/CN3CCCCC3)[C@H]21 | inactive | inactive |  | 
COc1ccc([C@@]2(O)c3c(ccc(CC=C(C)C)c3O)NC(=O)[C@@H]2OC)cc1 | inactive | inactive |  | 
CC(O)CO[C@@H]1O[C@H](CO)[C@@H](O)[C@H](O)[C@H]1O (some centres undefined) | inactive | inactive |  | 
O=C(O)C(O[C@@H]1O[C@H](CO[C@@H]2O[C@H](CO)[C@@H](O)[C@H](O)[C@H]2O)[C@@H](O)[C@H](O)[C@H]1O)c1ccccc1 (some centres undefined) | inactive | inactive |  | 
Cc1nc(C)c(-c2ccc(C3CCC(CC(=O)O)CC3)cc2)nc1C(N)=O (centres undefined) | inactive | inactive |  | 
O=c1[nH]ccc2cc(OC3CCNCC3)ccc12 | inactive | inactive |  | 
c1cc(OCCCN2CCCCC2)ccc1CN1CCCCC1 | inactive | inactive |  | 
C[C@@H]1O[C@@H](O[C@@H]2[C@@H](O)[C@@H](O[C@]3(CO)O[C@H](CO)[C@@H](O)[C@@H]3OC(=O)/C=C/c3ccc(O)cc3)O[C@H](CO)[C@H]2OC(=O)/C=C/c2ccc(O)cc2)[C@H](O)[C@H](O)[C@H]1O[C@@H]1O[C@@H](C)[C@H](O[C@@H]2OC[C@](O)(CO)[C@H]2O)[C@@H](O)[C@H]1O | inactive | inactive |  | 
CCc1c(C)nc2c(-c3cnn(-c4cc(CO)ccn4)c3)c[nH]n2c1=O | inactive | inactive |  | 
CC(=O)c1ccc2c(c1)C(O)C(C(C)(C)O)O2 (centres undefined) | inactive | inactive |  | 
CC(C)(C)OC(=O)N1CCC(OCc2nc(-c3ccncc3)no2)CC1 | inactive | inactive |  | 
CCCOc1ccc(-c2nc(OC)c3ccccc3n2)cc1 | inactive | inactive |  | 

SMILES | Potency [1] | Potency [2] | activity change, negative = inhibition [1] | activity change, negative = inhibition [2]
CN1CCN(c2ccc(C(=O)Nc3n[nH]c4ccc(Cc5cc(F)cc(F)c5)cc34)c(NC3CCOCC3)c2)CC1 | inactive | inactive |  | 
CC(C)c1c2cc(-c3ccnc(NC4CCC(NC5CCOCC5)CC4)n3)ccc2nn1C (centres undefined) | inactive | inactive |  | 
Nc1nc2c(ncn2[C@@H]2O[C@@H]3COP(=O)(O)O[C@H]3[C@H]2O)c(=O)[nH]1 | inactive | inactive |  | 
CS(=O)(=O)c1ccc(-c2nnc(/C=C/c3nnc(-c4ccc(C#N)cc4)o3)n2-c2ccccc2Cl)nc1 | inactive | inactive |  | 
CC(=O)c1cc(C(=O)N[C@@H](C)Cn2ccc(-c3ccc(C#N)c(Cl)c3)n2)[nH]n1 | inactive | inactive |  | 
CC1(C(=O)O)CCCC2(C)C3CCC4CC3(CCC12)CC4=O (centres undefined) | inactive | inactive |  | 
CCOC(=O)C(CCc1ccccc1)NC1CSC(c2cccs2)CN(CC(=O)O)C1=O (centres undefined) | inactive | inactive |  | 
COc1ncc(Nc2ncc([C@@H](C)N3CCN(S(C)(=O)=O)CC3)cc2-c2nc(C)nc(N)n2)cc1F | 44.7 µM (active) | inactive |  | 
CC1=CCC(C(C)(C)O[C@@H]2O[C@H](CO[C@@H]3O[C@@H](C)[C@H](O)[C@@H](O)[C@H]3O)[C@@H](O)[C@H](O)[C@H]2O)CC1 (some centres undefined) | inactive | inactive |  | 
C[C@H]1Oc2cc(cnc2N)-c2c(nn(C)c2C#N)CN(C)C(=O)c2ccc(F)cc21 | inactive | inactive |  | 
O=C1OCC(c2ccccc2)=C1Cc1ccccc1 | inactive | inactive |  | 
O=C(CSc1nc2c(c(=O)n1-c1ccccc1)SCC2)Nc1ccc(-c2ccccc2)cn1 | inactive | inactive |  | 
COC(=O)C12CCC(C)C(C)C1C1=CCC3C4(C)CCC(OC(C)=O)C(C)(C)C4CCC3(C)C1(C)CC2 (centres undefined) | inactive | inactive |  | 
C=C1CC[C@H]2[C@@](C)(CCC(O)[C@@]2(C)CO)[C@@H]1CCC1=CCOC1=O (some centres undefined) | inactive | inactive |  | 
CO[C@@H](C)Cn1c(=O)n(C)c2cnc3ccc(-c4cncc(C(C)(C)O)c4)cc3c21 | inactive | inactive |  | 
COc1cc(N2CCOCC2)ccc1Nc1ncc(Cl)c(Nc2ccccc2NS(C)(=O)=O)n1 | inactive | inactive |  | 
CC(=O)CC1CCC(C(C)C(=O)OCC(O)CO)O1 (centres undefined) | inactive | inactive |  | 
O=C1NC(=O)C(c2cn(-c3ccccc3)nc2-c2ccc(F)cc2)N1 (centres undefined) | inactive | inactive |  | 
O=S(=O)(c1ccc(S(=O)(=O)n2cnc3ccccc32)cc1)N1CCCCCC1 | inactive | inactive |  | 
